Experimental data taken from PMC5700166.
Positions count from the first letter of the chain named.

How the values were obtained:
Assay in all cases: protein-binding microarray (PBM); PBM: ~300 nM protein, 6 mM HEPES pH 7.8, 80 mM KCl, 0.5 mM EDTA, 0.5 mM EGTA, 6% glycerol, 35 ng/ul poly-dIdC, 1% milk, 1 h, room temperature; Ap Aiptasia and Nv Nematostella (sea anemones) / Co Capsaspora / Aq Amphimedon (sponge) / Dm Drosophila / Hu human; RHD is the Rel homology domain; high values mean tight binding
Conditions in all cases: dsDNA, one strand shown
GST-Ap-NF-kB RHD = target: T1, GST-Ap-NF-kB RHD (Exaiptasia pallida (Aiptasia), UniProt A0A913YAJ5 2-422)
T1 sequence: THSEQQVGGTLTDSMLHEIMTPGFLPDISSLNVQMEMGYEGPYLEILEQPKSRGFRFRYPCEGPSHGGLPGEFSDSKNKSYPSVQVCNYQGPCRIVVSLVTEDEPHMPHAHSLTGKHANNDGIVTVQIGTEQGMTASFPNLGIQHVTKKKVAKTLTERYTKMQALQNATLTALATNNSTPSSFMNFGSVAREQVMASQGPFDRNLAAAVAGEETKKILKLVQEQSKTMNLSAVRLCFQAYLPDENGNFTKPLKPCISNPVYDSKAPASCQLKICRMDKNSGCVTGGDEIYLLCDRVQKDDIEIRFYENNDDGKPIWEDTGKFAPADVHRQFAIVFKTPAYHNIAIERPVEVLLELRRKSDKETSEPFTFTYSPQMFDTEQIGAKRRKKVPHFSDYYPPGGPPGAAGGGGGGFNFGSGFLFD

[1] = target: T2, GST-Nv-NF-kB (Cys allele) (Nematostella vectensis, UniProt E5G601 2-411)
T2 sequence: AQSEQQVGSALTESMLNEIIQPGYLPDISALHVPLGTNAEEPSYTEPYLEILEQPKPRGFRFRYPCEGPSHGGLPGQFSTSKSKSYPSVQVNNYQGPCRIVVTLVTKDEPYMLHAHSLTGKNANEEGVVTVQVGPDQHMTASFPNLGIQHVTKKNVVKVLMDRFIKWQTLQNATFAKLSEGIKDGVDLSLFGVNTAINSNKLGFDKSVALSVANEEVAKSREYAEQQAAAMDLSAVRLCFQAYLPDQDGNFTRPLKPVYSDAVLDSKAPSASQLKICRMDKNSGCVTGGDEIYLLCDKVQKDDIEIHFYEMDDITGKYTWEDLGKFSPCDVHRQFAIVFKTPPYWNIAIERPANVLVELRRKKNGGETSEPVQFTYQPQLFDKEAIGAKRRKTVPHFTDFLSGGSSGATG

[2] = target: T3, GST-Nv-NF-kB (Ser allele) (Nematostella vectensis, UniProt A7UNT2 2-411)
T3 sequence: T2 sequence with Q21R, C66S, S207N, E215Q, V217A, E225K, A268E, D399E

GST-Co-NF-kB = target: T4, GST-Co-NF-kB (Capsaspora owczarzaki, UniProt F1ARL5 200-546)
T4 sequence: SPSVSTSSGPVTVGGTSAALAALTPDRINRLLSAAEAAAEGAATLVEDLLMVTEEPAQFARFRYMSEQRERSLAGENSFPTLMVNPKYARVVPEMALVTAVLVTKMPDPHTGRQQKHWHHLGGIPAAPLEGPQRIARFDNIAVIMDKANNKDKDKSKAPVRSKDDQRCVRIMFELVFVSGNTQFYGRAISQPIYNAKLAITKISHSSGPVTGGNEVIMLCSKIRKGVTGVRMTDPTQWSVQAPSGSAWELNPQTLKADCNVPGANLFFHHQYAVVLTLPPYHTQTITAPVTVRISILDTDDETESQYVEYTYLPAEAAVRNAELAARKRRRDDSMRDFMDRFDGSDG

GST-Dm-Relish = target: T5, GST-Dm-Relish (Drosophila melanogaster, UniProt Q94527 99-473)
T5 sequence: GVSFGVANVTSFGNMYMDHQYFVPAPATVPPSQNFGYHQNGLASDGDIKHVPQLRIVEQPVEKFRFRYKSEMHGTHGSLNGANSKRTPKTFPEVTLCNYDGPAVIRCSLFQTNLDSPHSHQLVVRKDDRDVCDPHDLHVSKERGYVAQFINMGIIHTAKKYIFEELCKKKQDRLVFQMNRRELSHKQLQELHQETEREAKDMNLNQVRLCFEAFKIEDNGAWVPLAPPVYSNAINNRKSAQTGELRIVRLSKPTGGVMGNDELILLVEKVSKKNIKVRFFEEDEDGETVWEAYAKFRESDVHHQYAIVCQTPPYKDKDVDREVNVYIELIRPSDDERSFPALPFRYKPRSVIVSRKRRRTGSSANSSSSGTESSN

GST-Aq-NF-kB = target: T6, GST-Aq-NF-kB (Amphimedon queenslandica, UniProt A9Y5G7 2-389)
T6 sequence: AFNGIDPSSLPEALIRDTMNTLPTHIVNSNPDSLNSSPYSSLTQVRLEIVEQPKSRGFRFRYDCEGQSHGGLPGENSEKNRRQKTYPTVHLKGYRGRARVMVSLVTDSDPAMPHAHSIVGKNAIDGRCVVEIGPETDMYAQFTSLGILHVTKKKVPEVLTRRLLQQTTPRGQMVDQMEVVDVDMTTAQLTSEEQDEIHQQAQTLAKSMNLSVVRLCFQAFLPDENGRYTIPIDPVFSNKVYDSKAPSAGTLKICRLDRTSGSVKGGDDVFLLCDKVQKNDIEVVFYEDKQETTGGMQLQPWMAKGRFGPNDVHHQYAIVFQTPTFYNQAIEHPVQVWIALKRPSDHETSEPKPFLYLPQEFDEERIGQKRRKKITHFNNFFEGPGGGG

GST-Hu-p50 = GST-Hu-p50 (Homo sapiens, UniProt P19838 7-356)
GST-Hu-p50, sequence (P19838 7-356): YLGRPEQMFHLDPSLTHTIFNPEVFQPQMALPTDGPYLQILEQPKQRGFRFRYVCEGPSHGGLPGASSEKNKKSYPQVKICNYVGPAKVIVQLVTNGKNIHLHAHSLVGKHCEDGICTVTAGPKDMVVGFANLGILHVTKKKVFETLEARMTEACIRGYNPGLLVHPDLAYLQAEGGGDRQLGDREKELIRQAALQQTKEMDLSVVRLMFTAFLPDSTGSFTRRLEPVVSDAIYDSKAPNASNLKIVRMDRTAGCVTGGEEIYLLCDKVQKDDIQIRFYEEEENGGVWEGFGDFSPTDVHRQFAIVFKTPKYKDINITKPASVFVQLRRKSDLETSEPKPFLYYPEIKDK

Sequence	binding signal (GST-Ap-NF-kB RHD) [z-score]	binding signal [1] [z-score]	binding signal [2] [z-score]	binding signal (GST-Co-NF-kB) [z-score]	binding signal (GST-Dm-Relish) [z-score]	binding signal (GST-Aq-NF-kB) [z-score]	binding signal (GST-Hu-p50) [z-score]
CCGATTAACATCAAACATTCCCATGATGTTAATCGGGTCTTGATTCGCTTGACGCTGCTG	1.96	3.21	2.5	2.38	1.59	3.52	2.11
CCGATTAACATCAGGGGGTCCACTGATGTTAATCGGGTCTTGATTCGCTTGACGCTGCTG	4.33	2.44	2.96	1.99	7.96	4.83	3.28
CCGATTAACATCAGGGGATCTTATGATGTTAATCGGGTCTTGATTCGCTTGACGCTGCTG	7.32	7.01	7.89	3.1	6.67	6.41	6.06
CCGATTAACATCAGGGGGCACCCTGATGTTAATCGGGTCTTGATTCGCTTGACGCTGCTG	5.39	3.36	2.57	2.17	3.84	5.62	3.84
CCGATTAACATCAAATTATCCCCTGATGTTAATCGGGTCTTGATTCGCTTGACGCTGCTG	6.03	6.6	8.6	6.1	3.57	5.25	5.28
CCGATTAACATCAAGGGGGATATTGATGTTAATCGGGTCTTGATTCGCTTGACGCTGCTG	5.89	6.77	7.37	5.64	5.23	6.15	6.33
CCGATTAACATCAAAGTCCCGGGTGATGTTAATCGGGTCTTGATTCGCTTGACGCTGCTG	4.32	3.61	3.64	1.85	4.38	3.49	3.83
CCGATTAACATCAATGTTCCCCCTGATGTTAATCGGGTCTTGATTCGCTTGACGCTGCTG	6.95	6.49	7.58	11	5.32	6.17	5.74
CCGATTAACATCAAAAAGACCCCTGATGTTAATCGGGTCTTGATTCGCTTGACGCTGCTG	4.67	4.44	3.31	1.92	6.3	5.55	4.67
CCGATTAACATCATTTGGGAAAATGATGTTAATCGGGTCTTGATTCGCTTGACGCTGCTG	1.08	3.26	4.46	2.04	1.08	1.67	2.23
CCGATTAACATCAAAATCTCCCCTGATGTTAATCGGGTCTTGATTCGCTTGACGCTGCTG	8.53	7.57	8.79	7.3	4.44	6.41	5.85
